The whole screen tested about 310,000 compounds, of which about 2,200 (0.71%) showed an effect of 50% or more. Effects have a minus sign here. The full list was thinned out, with strong results kept by preference.
target: human ether-à-go-go-related gene (hERG) potassium channel (human, UniProt Q12809); assay: primary screen, population patch clamp on CHO cells stably expressing hERG; higher = less effect of the substance
Description: Briefly, Chinese hamster ovary (CHO) cells stably expressing the hERG channel were dislodged from tissue culture flasks and dispensed into PPC plates. […] During the recording, background leak currents were estimated by a 100 ms step to -80 mV from an initial holding potential of -70 mV and subtracted from the subsequent current measurement. The campaign was conducted in two phases using slight differences in recording protocol. In the first phase, the initial voltage pulse used a 100 ms step to -30 mV from a holding potential of -70 mV, a 2 s conditioning step to +25 mV, and a 2 s test step to -30 mV. During the second phase of the screen, the potential during the conditioning step was raised to +45 mV. In both phases of the campaign, a secondary voltage pulse was applied using the same parameters as the second phase initial pulse. The initial and secondary pulses were applied in the absence of compound, and upon application of 1 μM and 10 μM test concentrations. Small molecule effects on hERG current density were quantified by […].

Sequence of human ether-à-go-go-related gene (hERG) potassium channel (Q12809 whole entry, looked up): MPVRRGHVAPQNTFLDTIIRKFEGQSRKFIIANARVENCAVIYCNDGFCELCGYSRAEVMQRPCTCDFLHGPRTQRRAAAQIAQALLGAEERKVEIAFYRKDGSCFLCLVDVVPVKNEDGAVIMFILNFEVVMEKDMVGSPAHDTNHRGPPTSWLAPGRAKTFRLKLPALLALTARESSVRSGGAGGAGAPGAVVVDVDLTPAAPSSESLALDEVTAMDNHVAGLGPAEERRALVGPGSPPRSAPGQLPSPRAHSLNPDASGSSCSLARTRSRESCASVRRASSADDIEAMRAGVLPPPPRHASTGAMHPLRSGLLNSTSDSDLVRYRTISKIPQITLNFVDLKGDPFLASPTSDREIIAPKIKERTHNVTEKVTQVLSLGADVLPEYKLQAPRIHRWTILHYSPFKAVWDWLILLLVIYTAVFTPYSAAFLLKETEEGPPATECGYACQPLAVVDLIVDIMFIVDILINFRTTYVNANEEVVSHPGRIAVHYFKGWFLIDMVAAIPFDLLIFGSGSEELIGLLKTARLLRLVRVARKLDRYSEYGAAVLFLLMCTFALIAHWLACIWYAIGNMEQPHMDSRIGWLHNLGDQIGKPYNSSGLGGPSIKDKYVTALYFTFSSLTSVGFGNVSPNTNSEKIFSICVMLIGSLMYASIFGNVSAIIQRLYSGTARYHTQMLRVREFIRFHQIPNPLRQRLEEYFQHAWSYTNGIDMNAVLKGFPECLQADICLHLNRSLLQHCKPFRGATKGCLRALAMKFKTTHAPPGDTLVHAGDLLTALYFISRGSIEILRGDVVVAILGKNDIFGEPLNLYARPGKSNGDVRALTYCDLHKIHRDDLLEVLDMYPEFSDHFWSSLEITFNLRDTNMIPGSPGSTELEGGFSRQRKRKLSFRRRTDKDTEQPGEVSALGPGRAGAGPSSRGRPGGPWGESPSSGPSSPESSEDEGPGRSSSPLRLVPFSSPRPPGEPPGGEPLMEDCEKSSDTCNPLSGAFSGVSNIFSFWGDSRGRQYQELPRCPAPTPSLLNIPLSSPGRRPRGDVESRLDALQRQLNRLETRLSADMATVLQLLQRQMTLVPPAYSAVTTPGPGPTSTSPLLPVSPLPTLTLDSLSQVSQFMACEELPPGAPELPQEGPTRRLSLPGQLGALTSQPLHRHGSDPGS

Row | Structure (SMILES) | hERG current change (%, negative = inhibition) at 1uM [%]
1 | N#Cc1cccc(S(=O)(=O)N2CCN(c3ccnc4cc(Cl)ccc34)CC2)c1 | -57.2
2 | COc1cc(NS(=O)(=O)c2ccc(NC(=O)/C=C/C(=O)O)cc2)nc(OC)n1 | 5.24
3 | CCN(CC(=O)NCc1ccc(Cl)cc1)C(=O)CCc1ccccc1 | -19.8
4 | COc1ccc(C(=O)NCCN2CCN(C(=O)c3ccc(OC)c(OC)c3)CC2)cc1OC | 13.2
5 | CN(C)CCCN(C(=O)C1COc2ccccc2O1)c1nc2cc3c(cc2s1)OCO3.Cl (stereo not drawn) | -21.3
6 | O=C(NCCN=C1NS(=O)(=O)c2ccccc21)c1ccc2nccnc2c1 | 18.3
7 | CCN1C(=O)[C@H]2[C@@H](c3ccc(-c4ccc(OC)cc4)cc3)N3CCC[C@@]3(C(=O)OC)[C@H]2C1=O.O=C(O)C(F)(F)F | 11.6
8 | COc1ccc(-c2csc(/C=C/c3ccc4c(c3)OCO4)n2)cc1OC | 2.68
9 | CCN(CC)CCC(c1ccc(OC)cc1)c1c(O)cc(OC)cc1OC (stereo not drawn) | -25.8
10 | COc1cccc(CN2CCN(Cc3nc(C(C)C)cs3)CC2CCO)c1 (stereo not drawn) | -20
11 | CCOC(=O)C1(C)Oc2ccc(S(=O)(=O)CC)cc2NC1=O (stereo not drawn) | 16.3
12 | Nc1c2c(nc3ccn(-c4ccccc4)c(=O)c13)CCCCC2 | -37.1
13 | CCN(C(=O)c1ccc2c(OC)n(CC)nc2c1)c1ccc(OC)cc1 | 0.888
14 | NC(=O)c1ccccc1NC(=O)CN1CCN(Cc2ccccc2)CC1 | -77.7
15 | O=C(CNc1ccc(F)cc1)N/N=C/c1c(O)ccc2ccccc12 | 6.94
16 | CN(C)S(=O)(=O)N1CCC(Oc2cccc(C(=O)N3CCSCC3)c2)CC1 | 4.68
17 | Cc1ccc(NC2CCCN(C(=O)c3ccc(-n4ccnc4)cc3)C2)cc1C (stereo not drawn) | -4.71
18 | Cc1cccn2c(=O)c3cc(C(=O)NCc4ccco4)c(=N)n(C4CCCCC4)c3nc12 | -84.8
19 | NC(=O)CSc1nc(-c2ccccc2)c(-c2ccccc2)o1 | 8.48

Row | Structure (SMILES) | hERG current change (%, negative = inhibition) at 1uM [%]
20 | COc1ccc(CN2CCN(c3ccccc3OC)CC2)c(OC)c1.O=C(O)C(=O)O | -47.7
21 | Cc1ccc(Cn2c(=N)c(S(=O)(=O)c3ccc(C)cc3)cc3c(=O)n4ccccc4nc32)cc1 | 6.66
22 | Cc1cccn2c(=O)c3cc(C(=O)NCCN4CCOCC4)c(=N)n(CCN4CCOCC4)c3nc12 | 12.2
23 | C[C@@H]1CN=C2N(CCNC(=O)CCC3CCCCC3)[C@H](Cc3ccc(O)cc3)CN21 | 7.9
24 | CCN(C(=S)Nc1ccc(Oc2ccccc2)cc1)c1ccccc1 | 21.1
25 | Cc1sc2nc(CSc3ccccc3)nc(NCCN(C)C)c2c1C | -50.1
26 | Cc1cccn2c(=O)c3cc(C(=O)NC4CCCCC4)c(=N)n(Cc4ccccc4)c3nc12 | -40.2
27 | COc1ccc(C(=O)C2CCCN(C/C=C/c3ccccc3OC)C2)c(OC)c1 (stereo not drawn) | -78.6
28 | CCN(CC)C(=O)C1CCN(Cc2ccc(OCc3ccccc3)cc2)CC1.O=C(O)C(=O)O | -13.3
29 | O=C1c2ccccc2C(=O)N1/N=C/c1ccc(O)c(O)c1 | 13.9
30 | Nc1nc(SCC(=O)c2cccc([N+](=O)[O-])c2)n[nH]1 | 5.93
31 | O=C(NC1CC2CCC(C1)N2Cc1ccccc1)c1cccc(F)c1 (stereo not drawn) | -17.5
32 | CC(=O)c1ccc(NC(=S)Nc2cccc(Cl)c2C)cc1 | 12.3
33 | CCN(CC)CCCNC(=O)c1sc2nc(-c3ccc(F)cc3)cn2c1C | -55.5
34 | Cn1c(SCC(=O)Nc2ccc(F)cc2)nnc1-c1cccnc1 | -2.78
35 | COC(=O)c1sc(NC(=O)c2cc(-c3ccccc3)nc3ccccc23)c(C#N)c1C | -6.75
36 | [O-][Cl+3]([O-])([O-])[O-].c1ccc(-c2[nH]c(-c3ccccc3)[n+](CC3CO3)c2-c2ccccc2)cc1 (stereo not drawn) | -2.8
37 | CN(C)[C@@H]1CCC[C@H]1OC(=O)C(c1ccccc1)c1ccccc1 | -40.2
38 | COc1ccc(CCN(C)CC(O)COC(c2ccc(F)cc2)c2ccc(F)cc2)cc1OC (stereo not drawn) | -79.9

Row | Structure (SMILES) | hERG current change (%, negative = inhibition) at 1uM [%]
39 | COc1ccc(OC)c(C2CC(=O)NC(SC)=C2C#N)c1 (stereo not drawn) | 7.92
40 | O=C(Cc1coc2cc3c(cc12)CCC3)NCC1(N2CCCCC2)CCCCC1 | -59.2
41 | Cc1ccc(C(=O)COC(=O)CCC(=O)Nc2ccccc2Cl)cc1[N+](=O)[O-] | 8.32
42 | CCc1cc2c(NCCN3CCCCC3)ncnc2s1.Cl | -55.9
43 | CCCCN(C(=O)Nc1ccc(Cl)cc1)C1CCN(C(C)=O)CC1 | -19.1
44 | Cc1ccc(NC(=O)CCN2CCN(C/C=C/c3ccccc3)CC2)cc1.Cl | -86.3
45 | O=P1(Nn2cnnc2)C=C(c2ccccc2)OC(c2ccccc2)=C1 | -9.39
46 | Cc1cccn2c(=O)c3cc(S(=O)(=O)c4ccc(Br)cc4)c(=N)n(C4CCCC4)c3nc12 | 14.5
47 | N=c1c(C(=O)NCc2ccco2)cc2c(=O)n3ccccc3nc2n1CC1CCCO1 (stereo not drawn) | -84.3
48 | COc1ccc(CNC(=O)c2cc3c(=O)n4ccccc4nc3n(CC3CCCO3)c2=N)cc1 (stereo not drawn) | -80.4
49 | O=C(N/C(=C/c1cccs1)C(=O)N1CCCC1)c1ccccc1 | 14.4
50 | CC(=O)c1ccc(N2CCN(C(=O)COc3ccc(F)cc3)CC2)c(F)c1 | -62.7
51 | CCOC(=O)C1CCN(C(=O)Nc2ccc3snnc3c2)CC1 | 3.17
52 | COc1ccc(NC(=O)CN2CCN(CC(=O)Nc3ccc(F)cc3)CC2)c(OC)c1 | -83.3
53 | O=C(NCCS(=O)(=O)N1CCC2(CC1)OCCO2)c1ccc(F)cc1 | 13.2
54 | COc1ccc2nc(C)cc(N3CCOCC3)c2c1 | 7.31
55 | Cc1[nH]n(-c2ccc([N+](=O)[O-])cc2)c(=O)c1C=NCCc1ccc(S(N)(=O)=O)cc1 | 13.6
56 | N#Cc1c(NC(=O)CCCN2C(=O)c3ccccc3C2=O)oc(-c2ccccc2)c1-c1ccccc1 | -0.65
57 | Cc1cc(C(=O)Nc2ccc(C(=O)O)cc2)c(-c2ccccc2)o1 | -3.53

— paper PMC4336329 (PLoS ONE, 2015)
